12-LOX inh: Primary qHTS assay for inhibitors of human arachidonate 12S-lipoxygenase (ALOX12): Round 2. AID 1671190, 2021. Potency, µM (doses to about 108 µM), for the others: top-dose activity change, negative = inhibition, actives largely listed as inhibitors. purified 12hLO, xylenol orange hydroperoxide absorbance. 580,000 compounds, 1.1% hits. Polyunsaturated fatty acid lipoxygenase ALOX12 (Homo sapiens), P18054; further: potency means the concentration at half of the fitted maximal effect; on the % scale 0 is the no-effect control and ±100 the full control effect
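Hydroperoxide product was detected by ferrous iron/xylenol orange as the 573 to 405 nm absorbance ratio. Arachidonic acid at 40 uM (final) was turned over for 30 min at room temperature by 150 nM human 12hLO, pH 7.0 Hepes buffer, after 15 min compound preincubation.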
Nrf2 activator: qHTS of Nrf2 Activators; AREc32 ARE-luciferase reporter (MCF7-derived line), luminescence, 24 h; Potency, µM (doses to about 46.1 µM), without a hit: at the highest dose activation, most hits filed as activators; 410,000 compounds, 0.31% hits; further: potency means the concentration at half of the fitted maximal effect; % of control where 0% means no effect; nearly all actives have a fitted effect of over 65% in size
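Quantitative high-throughput format: AREc32 reporter cells, 1000 per well, received compound by pin transfer and were incubated 24 hr at 37 deg C, 5% CO2, before Steady-Glo luminescence detection.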
ERG Ets-DNA blk: qHTS for Small Molecule Inhibitors of the ERG Ets/DNA interaction; fluorescence polarization, His-ERG Ets domain / labelled DNA; Potency, µM (doses to about 76.9 µM), without a hit: at the top dose FP activity, negative = inhibition, most hits filed as inhibitors; 370,000 compounds, 0.028% hits; AID 624246, 2012; active means well fitted inhibition curve with a large enough effect in the polarisation, with a control signal flat; inconclusive means small, poorly fitted or top-dose-only effect, or effect the other way, or a change in a side signal; inactive means no such curve, though single readings can be large or run the other way; the % refers to the polarisation;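 further: polarization taken with two DNA probes labelled with fluorescein and Texas red; potency means the concentration at half of the fitted maximal effect; % of control where 0% means no effect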
Target sequence (P11308 whole entry, looked up, the tested form may be a part): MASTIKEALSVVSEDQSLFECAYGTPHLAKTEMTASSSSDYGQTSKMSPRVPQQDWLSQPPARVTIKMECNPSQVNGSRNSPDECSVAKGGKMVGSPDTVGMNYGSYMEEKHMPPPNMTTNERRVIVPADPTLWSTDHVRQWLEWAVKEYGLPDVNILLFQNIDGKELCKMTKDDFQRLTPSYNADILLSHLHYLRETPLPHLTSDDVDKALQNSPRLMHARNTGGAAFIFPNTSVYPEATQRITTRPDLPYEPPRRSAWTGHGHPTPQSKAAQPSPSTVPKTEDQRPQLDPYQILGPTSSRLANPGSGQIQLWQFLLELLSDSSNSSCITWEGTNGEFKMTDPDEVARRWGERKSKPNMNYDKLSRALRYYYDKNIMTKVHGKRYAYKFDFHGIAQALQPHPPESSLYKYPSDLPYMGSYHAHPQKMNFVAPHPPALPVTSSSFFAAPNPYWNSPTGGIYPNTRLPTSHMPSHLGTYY
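His-tagged ERG Ets domain (1 uM in the protein solution; 300mM KCl, 50mM Tris-HCl, 1mM EDTA, 1mM DTT, pH 7.5) received compound, then a probe mix of 5 nM fluorescein-DNA and 100nM Texas-615-DNA. Fluorescence polarization was read for both dyes.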
LDHA block: qHTS assay for inhibitors of human lactate dehydrogenase; L-lactate dehydrogenase A chain (Homo sapiens), P00338; purified LDHA, NADH/diaphorase-resazurin fluorescence; active compounds read low; activity change, % (values are at about 110 or 230 µM); 480,000 compounds, 0.15% hits; in the data active means activity change below about -30%; inconclusive means mostly about -25% to -30%;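 further: plate controls were DMSO wells for no effect and wells without enzyme for full effect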
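Human LDH5 (2 nM) was incubated with 0.06 mM NADH and 0.2 mM pyruvate for 5 min at room temperature in Tris pH 7.4. Remaining NADH was coupled through diaphorase/resazurin, and resorufin fluorescence was read at 0 and 20 min.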
Nrf2 inh: Nrf2 qHTS screen for inhibitors; A549 ARE-Fluc reporter, luciferase luminescence, 18-24 h; Potency, µM (doses to about 46 µM), for inactives: at the highest dose activity change, negative = inhibition, most hits filed as inhibitors; 360,000 compounds, 2.1% hits; AID 504444, 2011; further: potency means the concentration at half of the fitted maximal effect; on the % scale 0 is the no-effect control and ±100 the full control effect; nearly all actives have a fitted effect of over 60% in size
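Quantitative HTS in A549 cells stably bearing an antioxidant response element-firefly luciferase construct. Inhibition of Nrf2-driven transcription was scored by luminescence after 18-24 h of compound exposure at 37 °C.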
A549 viability: Nrf2 qHTS screen for inhibitors: counterscreen for cytotoxicity. AID 504648, 2011. A549 ARE-Fluc cells, CellTiter-Fluor viability, 18-24 h. 390,000 compounds, 0.16% hits. Potency, µM (doses to about 46 µM), inactives show top-dose activity change, negative = cytotoxicity, most hits filed as inhibitors; further: potency means the concentration at half of the fitted maximal effect; on the % scale 0 is the no-effect control and ±100 the full control effect
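Cytotoxicity counterscreen: CellTiter-Fluor fluorescence was measured in A549 ARE_Fluc cells after 18-24 h of compound exposure in a concentration series. The subsequent BugLite luminescent read reports ARE-luciferase activity.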
An asterisk follows results filed as active; u = inconclusive; x = not tested or not shown; ! = not active in a repeat; [ ] = another dose, or the depositor's remark. Hits are enriched below; roughly 2.7% of the tested compounds scored in any of these assays. Unless noted, the call rests on the fitted dose curve; in most records, active means well fitted curve in the direction sought with a large enough effect; inconclusive means small, poorly fitted or top-dose-only effect, or another doubt; inactive means no such curve, though single readings can be large; an effect the other way counts as inactive or inconclusive.

SMILES | 12-LOX inh | Nrf2 activator | ERG Ets-DNA blk | LDHA block | Nrf2 inh | A549 viability
CCOc1ccccc1N1C(=O)CC(=O)NC1=O | 6% | 0% | -7% | -30* | -6% | 2%
COc1ccc2[nH]c(C)c(CCNCc3ccc(F)cc3F)c2c1 | 1µM* | x | x | 15 | x | x
Cc1cc(Cc2c(O)[nH]c(=S)[nH]c2=O)ccc1OC(C)C | 20µM* | -1% | 7% | -12 | -8% | 15%
Clc1ccc(C[n+]2c(-c3ccccc3)cc(-c3ccccc3)cc2-c2ccccc2)cc1 | -18% | -3% | -5% | 1 | 21µM* | u
CC1C(c2ccc(F)cc2)=[N+]([O-])C(C)(C(=O)c2ccccc2)N1O (stereo not drawn) | 4% | x | x | 6 | x | x
Cc1ccnc(SCc2nc3ccccc3s2)n1 | 13% | 13µM* | 9% | -16 | x | 0%
O=C(CN1CCN(Cc2ccccc2)CC1)Nc1ccc(Cl)cc1C(=O)c1ccccc1 | u | x | x | 8 | x | x
Nc1c(C(=O)Nc2ccc(Cl)cc2)sc2nc3c(cc12)N1CCC3CC1 | -2% | 1% | -3% | -4 | u | -5%
O=C1/C(=C\c2ccccc2F)N2CCC1CC2 | 103% | x | x | -3 | x | x
CC(=O)C1C(N2CC2)CC2C3CC=C4CC(O)CCC4(C)C3CCC21C (stereo not drawn) | 3% | 9% | -4% | -10 | 3% | 8.2µM*
COc1cccc(N2C(=O)/C(=C/c3ccc(C)o3)C(=O)NC2=S)c1 | 10µM* | 5% | -3% | 1 | 0% | 1%
CC(Cl)C(=O)NC(C)(C)C (stereo not drawn) | -6% | x | x | -1 | x | x
Cc1[nH]c2ccc(OC(F)(F)F)cc2c1CCNCc1cccc([N+](=O)[O-])c1 | u | 3% | -2% | -1 | 3% | 0%
S=C(S)N1CCCC1 | u | 0% | -3% | -5 | 5.8µM* | -7%
O=C(O)CNC(=O)c1c(O)c2ccccc2n(Cc2ccccc2)c1=O | -11%[57.4 µM] | x | x | x | x | x
COc1ccc(/C=C2/C(=O)NC(=O)N(c3ccccc3)C2=O)cc1CN1C(=O)c2ccccc2C1=O | x | 0% | 0% | -6 | 0% | -4%
CCOC(=O)C1=C(N)Oc2c(c(=O)oc3ccccc23)C12C(=O)Nc1ccc(Cl)cc12 (stereo not drawn) | u | x | x | 16 | x | x
CC1=C/C(=N\NC(=S)NCCc2ccccc2)CC(C)(C)C1 | 4.5µM* | 5% | -2% | -12 | u | 4%
Cc1ccc(/C=C2\C(=O)NC(=S)N(c3ccccc3F)C2=O)s1 | 40µM* | 3% | u | -33* | -21% | -19%
CCN(CC)c1ccc(/C=C2\C(=O)NC(=S)N(c3ccc(OC)cc3OC)C2=O)o1 | x | 5% | 79% | 0 | -20% | 13µM*
Cc1nc(-c2cccs2)cc([C@H]2CN3CC[C@H]2C[C@@H]3CO)n1 | 23%[176 µM] | x | x | x | x | x
O=C1NC(=O)N(c2ccccc2)C(=O)/C1=C\c1ccccc1[N+](=O)[O-] | u | 3% | -10% | -35* | 1% | 2%
Cc1ccc(C)c(NP(=O)(Oc2ccccc2)Oc2ccccc2)c1 | -5% | 0% | -2% | 3 | 21µM* | u
O=C(O)CNC(=O)C(CS)Cc1ccccc1 (stereo not drawn) | u | 0% | 0% | -4 | 10µM* | -10%
COc1ccc(CCNCc2cccc(F)c2)cc1 | u | x | x | -15 | x | x
CC(NCCc1ccccc1)c1ccccc1 (stereo not drawn) | u | x | x | -3 | x | x
O=C(O)C1=NOC2CN(CC3CCCC3)CC12 (stereo not drawn) | -21%[12.5 µM] | x | x | x | x | x
COc1cccc(C2CCN(CC(=O)Nc3cc(Cl)ccc3OC)CC2O)c1 (stereo not drawn) | 9% | 0% | 20µM* | -14 | -21% | -1%
COC(=O)C1=C(c2ccc(OCc3ccccc3)cc2)C[C@@H]2CC[C@H]1N2C(=O)NC1CCN(Cc2ccccc2)CC1 | x | -2% | -2% | 4 | 21µM* | 21µM*
C=CCn1c(O)c(Cc2ccc(OCC)cc2)c(=O)[nH]c1=O | -10% | 0% | -9% | -11 | -2% | 0%

Compound activity as filed in PubChem.
